Out of some 48,000 compounds screened, about 13,000 (27%) showed an effect of 50% or more. The list shows a part of the results.

The experiment relates to Wolbachia pipientis. Description: Anti-Wolbachia Cell-Based Screen. The experiment is classed as functional. Also noted: scale not given: in the data most compounds retested in dose-response had high values. Particulars: 5 µM.
Turning to `Cc1ccc(N2CCO[C@@H]3CN(Cc4cccc(C)n4)CC[C@@H]3C2)nn1`, the “Percent Effect” value is 0.9995%.

Consider `Cc1ccc2c(c1)C1(CC2)CCN(CC(=O)O)CC1.O=C(O)C(F)(F)F`, for which the “Percent Effect” value is reported as -2.152%.

Take `CC(C)OCCC(=O)N(C)c1ccc(F)c(Cl)c1`: the “Percent Effect” value is 3.103%.

For `CC(=O)NCc1nn(C)c2c1CN(Cc1ccsc1)C2.O=C(O)C(F)(F)F`, the “Percent Effect” value was determined as -1.224%.

For the molecule `CCCc1nc(CN2CCCC2Cn2cccn2)cs1` (centres undefined), the “Percent Effect” value is -10.42%.

`Cn1cc(CN2CCCN(C(=O)c3cc[nH]n3)CC2)cn1`: the “Percent Effect” value is -7.081%.

`Cc1occc1C(=O)N1CCC2(CCN(Cc3nccs3)CC2)C1`: the “Percent Effect” value is given as 13.46%.

Regarding `Cc1n[nH]c(C)c1CCNC(=O)Nc1ccc2c(c1)COC2`, the “Percent Effect” value is -11.47%.

With `Cc1cc(C(=O)O)cc(S(=O)(=O)Nc2ccc3c(c2)OCO3)c1C`, the “Percent Effect” value is 13.44%.

With `COCCN1CCN(Cc2nccs2)[C@H]2CS(=O)(=O)C[C@H]21`, the “Percent Effect” value is recorded as -12.76%.

With `CN(C)c1ncc(-c2ccncc2)c(CCNC(=O)C2CC2)n1`, the “Percent Effect” value was 144.3%.

On to `OCCCN1CCCC1c1cccc(Br)c1` (centres undefined), for which the “Percent Effect” value is -6.004%.

As to `CC(=O)N1CCC(CCNC(C)c2cc(C)cc(C)c2)CC1` (centres undefined), the “Percent Effect” value is reported as -3.402%.

As to `Cc1cccc(CNC(Cc2ccsc2)c2nc(C)c(C)s2)n1.Cl` (centres undefined), the “Percent Effect” value was found to be 125.8%.

`CNC(=O)CS(=O)(=O)C1CCN(S(=O)(=O)C2CC2)CC1`: the “Percent Effect” value was -8.784%.

For the molecule `CS(=O)(=O)NC[C@]12COC[C@H]1CN(CC1CCC1)C2.O=C(O)C(F)(F)F`, the “Percent Effect” value was determined as 92.98%.

Regarding `CNc1cccc(CC2COCCN(C(=O)c3cnn(C)c3)C2)n1` (centres undefined), the “Percent Effect” value is reported as 151.8%.

On to `CC(C)(C)C(=O)NCCc1cc2nc(-c3ccncc3)ccn2n1`, for which the “Percent Effect” value worked out at 129.3%.

For `CC(C)c1nc(C2CCCN2Cc2ccon2)no1` (centres undefined), the “Percent Effect” value came out at 78.63%.

For the molecule `Cc1sc2nc(CCN)nc(N3CCS(=O)(=O)CC3)c2c1C`, the “Percent Effect” value is given as 5.115%.

With `COC[C@@]12CCC[C@@H]1CN(C(=O)COC1CCCC1)C2`, the “Percent Effect” value came to 116%.

On to `Cc1cc(C(O)CCNC(=O)COc2ccccc2C)c(C)o1` (centres undefined), for which the “Percent Effect” value is 9.318%.

For the molecule `CCS(=O)(=O)c1ncc(CN2CCCC2)n1CCc1ccccc1`, the “Percent Effect” value is recorded as 1.853%.

`Cc1cc(C)n(CC(=O)N2CCCCC2CCc2cccs2)c(=O)n1` (centres undefined): the “Percent Effect” value was 103.5%.

For the molecule `Cc1ccc(CC(=O)NCC(O)c2ccc(Cl)cc2Cl)cn1` (centres undefined), the “Percent Effect” value turned out to be -14.52%.

As to `CCOCC1CN(C)Cc2cnn(CC3CCCC3)c21.O=C(O)C(F)(F)F.O=C(O)C(F)(F)F` (centres undefined), the “Percent Effect” value stood at 4.173%.

`Cc1[nH]ncc1C(C)NCc1cccnc1` (centres undefined): the “Percent Effect” value was -9.734%.

Consider `CC(NCCn1cccn1)c1ccc(F)cc1F` (centres undefined), for which the “Percent Effect” value is reported as 14.02%.

On to `CNS(=O)(=O)CCn1cc(-c2ccc(OC)c(OC)c2)nn1`, for which the “Percent Effect” value is listed as -29.27%.

Regarding `Cc1csc(CCCNC(=O)NC2CC(=O)N(C(C)(C)C)C2)n1` (centres undefined), the “Percent Effect” value is given as 79.6%.

In the case of `CN(C)c1ccccc1C(=O)N1C[C@@H](CN2CCCCC2)[C@@H](CO)C1`, the “Percent Effect” value was -1.886%.

On to `CCN(CC)CCC(=O)N1CCc2c(nc(N(C)C)nc2N(C)C)C1`, for which the “Percent Effect” value amounted to -0.6304%.

For `N#Cc1cccnc1NCCNC(=O)NCCSC(F)(F)F`, the “Percent Effect” value came out at 18.52%.

For `N#Cc1cc(C#N)c(SCCC(=O)Nc2ccc(F)cc2)nc1N`, the “Percent Effect” value was -13.62%.

In the case of `Cc1cc(C)c2ncn(CCC(C)O)c(=O)c2c1` (centres undefined), the “Percent Effect” value is on record as -16.19%.

As to `O=C1NCCO[C@H]2CN(C(=O)Cc3cccs3)CC[C@@H]12`, the “Percent Effect” value is recorded as -57.9%.

As for `OC1(CN2CCCC2)COCCN(c2ncnc3[nH]ccc23)C1` (centres undefined), the “Percent Effect” value is reported as 7.822%.

In the case of `CN(C)C(=O)N1C[C@@H]2CC[C@H](C1)N(Cc1nnc(C3CC3)o1)C2`, the “Percent Effect” value is listed as 98.65%.

As for `CCCc1ccc(C(=O)N2CCc3c(nc(C)nc3N(C)C)C2)cc1`, the “Percent Effect” value is listed as 96.2%.

On to `CCOCC(O)CN1CCN(C(=O)c2cc(F)ccc2C)CC1` (centres undefined), for which the “Percent Effect” value is given as -5.879%.

Regarding `Oc1nnc(-c2cccs2)c2sc(N3CCCCC3)nc12`, the “Percent Effect” value is 11%.

As for `CC(C)(C)c1cc(NC(=O)CN2CCCCC2Cn2cncn2)on1` (centres undefined), the “Percent Effect” value is -6.385%.

`O=C(C1CCOCC1)N1CC[C@H]2C[C@@H](c3ccncn3)O[C@@H]2C1`: the “Percent Effect” value is listed as -5.284%.

Take `CCC(=O)N1CCCC(c2ncc3c(n2)CCN(C)C3)C1` (centres undefined): the “Percent Effect” value was 111.8%.

Take `CCc1nn(C)c(Cl)c1CN1CCN(c2ccc(C(N)=O)cn2)CC1`: the “Percent Effect” value is reported as -7.307%.

Consider `CC1c2ncc(Cn3cncn3)n2CCN1C(=O)C1CCOCC1` (centres undefined), for which the “Percent Effect” value amounted to -2.006%.

For the molecule `Cc1cc(C(=O)Nc2ccn(CCCN3CCCC3)n2)no1`, the “Percent Effect” value is listed as 96.67%.

Take `COC[C@@]12CCO[C@@H]1CCN(C(=O)C1CCOCC1)C2`: the “Percent Effect” value is 4.117%.

Regarding `CS(=O)(=O)NC[C@]12COC[C@H]1CN(C(=O)C1CC=CC1)C2`, the “Percent Effect” value is 99.92%.

These data come from ChEMBL document CHEMBL3988442, “University of Dundee, Small-Polar-MMV Screening Library” (2021).
